# Measured values: publication PMC7862700, “An all-to-all approach to the identification of sequence-specific readers for epigenetic DNA modifications on cytosine”
# Key:
# Assay in all cases: DAPPL (digital affinity profiling via proximity ligation, sequencing); 10 mM Tris-HCl pH 7.5, 50 mM NaCl, 1 mM DTT, 4% glycerol, room temperature, 30 min; GST-TFs on glutathione beads, 16-mer random dsDNA library, 0.1% formaldehyde crosslink after washing; high values mean tight binding
# Settings in all cases: protein: recombinant; tags: N-terminal GST; dsDNA, one strand shown
# [1] = target: T1, FLI1 (Homo sapiens, UniProt Q01543 1-452)
# T1 sequence: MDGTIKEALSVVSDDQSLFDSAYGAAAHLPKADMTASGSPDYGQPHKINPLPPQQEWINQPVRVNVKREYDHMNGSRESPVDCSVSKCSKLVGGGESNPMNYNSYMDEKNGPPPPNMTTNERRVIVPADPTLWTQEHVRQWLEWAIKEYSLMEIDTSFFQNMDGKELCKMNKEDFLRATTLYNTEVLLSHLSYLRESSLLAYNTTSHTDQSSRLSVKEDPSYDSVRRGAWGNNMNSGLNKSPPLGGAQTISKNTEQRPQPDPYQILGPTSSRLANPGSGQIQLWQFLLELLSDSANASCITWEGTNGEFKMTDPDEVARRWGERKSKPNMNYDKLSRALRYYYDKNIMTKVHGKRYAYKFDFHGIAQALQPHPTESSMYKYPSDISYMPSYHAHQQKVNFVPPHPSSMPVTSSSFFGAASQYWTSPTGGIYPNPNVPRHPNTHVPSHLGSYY
# Summary of the method: (§1)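 Human transcription factors fused to GST were expressed in yeast, captured on glutathione beads, given DNA barcodes and pooled with a GST-only negative control. Pools were incubated with 200 nmole of a 16-mer random double-stranded DNA library in Tris/NaCl/DTT/glycerol buffer at room temperature for 30 min. They were then washed, crosslinked with 0.1% formaldehyde, proximity-ligated (BsaI/T4 ligase, 1 h, 37 °C), PCR-amplified and sequenced on an Illumina NextSeq500. Binding signal is each 6-mer's read frequency for a factor divided by its frequency for the GST control.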
# [2] = target: T2, ELK1 (Homo sapiens, UniProt P19419 1-428)
# T2 sequence: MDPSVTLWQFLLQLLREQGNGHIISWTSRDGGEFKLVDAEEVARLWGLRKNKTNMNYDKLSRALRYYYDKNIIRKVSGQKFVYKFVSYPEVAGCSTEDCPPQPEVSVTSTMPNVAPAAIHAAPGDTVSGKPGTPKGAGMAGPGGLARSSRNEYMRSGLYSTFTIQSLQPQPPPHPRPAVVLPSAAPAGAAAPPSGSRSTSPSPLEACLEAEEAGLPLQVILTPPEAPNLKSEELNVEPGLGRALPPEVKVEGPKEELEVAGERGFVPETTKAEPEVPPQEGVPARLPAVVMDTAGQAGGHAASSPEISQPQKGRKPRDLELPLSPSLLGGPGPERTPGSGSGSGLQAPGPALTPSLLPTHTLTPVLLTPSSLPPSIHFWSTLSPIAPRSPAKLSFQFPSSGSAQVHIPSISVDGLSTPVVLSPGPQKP
# Summary of the method: as §1
# [3] = target: T3, GABPA (Homo sapiens, UniProt Q06546 1-454)
# T3 sequence: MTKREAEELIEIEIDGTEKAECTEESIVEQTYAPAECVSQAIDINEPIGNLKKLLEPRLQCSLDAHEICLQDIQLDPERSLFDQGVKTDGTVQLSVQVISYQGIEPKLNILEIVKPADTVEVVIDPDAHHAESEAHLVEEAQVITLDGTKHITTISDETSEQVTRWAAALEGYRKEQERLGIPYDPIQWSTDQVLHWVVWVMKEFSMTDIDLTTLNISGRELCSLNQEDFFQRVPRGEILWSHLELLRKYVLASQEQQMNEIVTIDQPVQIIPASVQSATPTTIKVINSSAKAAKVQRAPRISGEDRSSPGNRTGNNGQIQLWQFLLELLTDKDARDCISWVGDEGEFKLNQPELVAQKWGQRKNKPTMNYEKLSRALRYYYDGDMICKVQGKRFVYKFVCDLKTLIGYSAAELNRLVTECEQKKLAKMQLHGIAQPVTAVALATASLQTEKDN
# Summary of the method: as §1
# [4] = target: T4, ERG (Homo sapiens, UniProt P11308 1-479)
# T4 sequence: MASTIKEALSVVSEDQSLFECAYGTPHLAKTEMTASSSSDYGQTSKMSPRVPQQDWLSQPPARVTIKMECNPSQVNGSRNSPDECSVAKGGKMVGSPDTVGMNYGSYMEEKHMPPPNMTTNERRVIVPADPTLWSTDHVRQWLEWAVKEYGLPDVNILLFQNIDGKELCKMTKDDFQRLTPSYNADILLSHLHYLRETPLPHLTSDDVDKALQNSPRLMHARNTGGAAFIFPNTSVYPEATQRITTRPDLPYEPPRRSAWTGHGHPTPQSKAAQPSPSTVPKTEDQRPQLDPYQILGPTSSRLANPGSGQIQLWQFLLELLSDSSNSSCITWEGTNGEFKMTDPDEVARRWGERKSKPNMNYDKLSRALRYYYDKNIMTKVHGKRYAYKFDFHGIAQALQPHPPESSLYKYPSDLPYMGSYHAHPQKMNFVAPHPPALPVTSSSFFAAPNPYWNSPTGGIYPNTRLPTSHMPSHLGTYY
# Summary of the method: as §1
# [5] = target: ELF1 (Homo sapiens, UniProt P32519 1-619)
# Summary of the method: as §1
# [6] = target: T5, EHF (Homo sapiens, UniProt Q9NZC4 1-300)
# T5 sequence: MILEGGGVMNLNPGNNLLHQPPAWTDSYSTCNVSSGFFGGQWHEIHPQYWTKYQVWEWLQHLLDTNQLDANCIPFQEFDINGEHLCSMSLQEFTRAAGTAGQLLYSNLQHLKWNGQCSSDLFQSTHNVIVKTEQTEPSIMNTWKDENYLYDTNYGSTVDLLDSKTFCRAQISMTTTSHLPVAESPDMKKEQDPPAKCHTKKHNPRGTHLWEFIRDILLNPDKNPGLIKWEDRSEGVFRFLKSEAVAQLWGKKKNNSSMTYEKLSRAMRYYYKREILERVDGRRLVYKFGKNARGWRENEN
# Summary of the method: as §1
# [7] = target: SPIB (Homo sapiens, UniProt Q01892 1-262)
# Summary of the method: as §1
# [8] = target: T6, ELK3 (Homo sapiens, UniProt P41970 1-407)
# T6 sequence: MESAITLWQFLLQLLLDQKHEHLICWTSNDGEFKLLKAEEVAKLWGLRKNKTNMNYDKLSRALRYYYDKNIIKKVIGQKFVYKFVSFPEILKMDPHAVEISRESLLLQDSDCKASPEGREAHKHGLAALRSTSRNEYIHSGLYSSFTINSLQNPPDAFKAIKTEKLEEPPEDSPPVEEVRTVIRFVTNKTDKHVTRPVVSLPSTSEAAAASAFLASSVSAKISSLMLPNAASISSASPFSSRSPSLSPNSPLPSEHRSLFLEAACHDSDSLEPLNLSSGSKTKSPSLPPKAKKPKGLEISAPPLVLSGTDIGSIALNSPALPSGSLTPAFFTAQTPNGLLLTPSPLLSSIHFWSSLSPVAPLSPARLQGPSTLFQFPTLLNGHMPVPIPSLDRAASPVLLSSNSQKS
# Summary of the method: as §1
# [9] = target: ELF4 (Homo sapiens, UniProt Q99607 1-663)
# Summary of the method: as §1
# [10] = target: T7, ELK4 (Homo sapiens, UniProt P28324-2 1-405)
# T7 sequence: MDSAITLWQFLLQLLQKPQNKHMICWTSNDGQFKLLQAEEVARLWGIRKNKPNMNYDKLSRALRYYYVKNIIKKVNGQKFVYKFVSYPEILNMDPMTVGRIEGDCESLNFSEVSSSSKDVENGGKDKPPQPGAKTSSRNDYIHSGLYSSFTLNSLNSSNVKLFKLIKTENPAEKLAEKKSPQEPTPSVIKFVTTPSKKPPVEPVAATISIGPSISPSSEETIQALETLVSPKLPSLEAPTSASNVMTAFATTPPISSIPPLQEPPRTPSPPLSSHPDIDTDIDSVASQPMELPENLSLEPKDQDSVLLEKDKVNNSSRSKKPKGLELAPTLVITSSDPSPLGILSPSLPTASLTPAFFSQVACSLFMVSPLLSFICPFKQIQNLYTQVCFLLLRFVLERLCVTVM
# Summary of the method: as §1
# [11] = target: T8, ELF3 (Homo sapiens, UniProt P78545 1-371)
# T8 sequence: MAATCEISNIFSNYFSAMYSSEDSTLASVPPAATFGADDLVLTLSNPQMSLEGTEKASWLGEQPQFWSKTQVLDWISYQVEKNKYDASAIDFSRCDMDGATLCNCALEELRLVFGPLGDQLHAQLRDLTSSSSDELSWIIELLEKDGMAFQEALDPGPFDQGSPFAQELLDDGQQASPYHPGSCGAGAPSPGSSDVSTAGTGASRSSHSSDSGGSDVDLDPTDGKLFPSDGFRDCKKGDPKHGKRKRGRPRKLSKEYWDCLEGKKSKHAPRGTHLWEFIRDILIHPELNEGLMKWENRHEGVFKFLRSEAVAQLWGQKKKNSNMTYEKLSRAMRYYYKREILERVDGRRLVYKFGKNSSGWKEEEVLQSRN
# Summary of the method: as §1
# [12] = target: ETV1 (Homo sapiens, UniProt P50549 1-477)
# Summary of the method: as §1
# [13] = target: T9, ERF (Homo sapiens, UniProt P50548 1-548)
# T9 sequence: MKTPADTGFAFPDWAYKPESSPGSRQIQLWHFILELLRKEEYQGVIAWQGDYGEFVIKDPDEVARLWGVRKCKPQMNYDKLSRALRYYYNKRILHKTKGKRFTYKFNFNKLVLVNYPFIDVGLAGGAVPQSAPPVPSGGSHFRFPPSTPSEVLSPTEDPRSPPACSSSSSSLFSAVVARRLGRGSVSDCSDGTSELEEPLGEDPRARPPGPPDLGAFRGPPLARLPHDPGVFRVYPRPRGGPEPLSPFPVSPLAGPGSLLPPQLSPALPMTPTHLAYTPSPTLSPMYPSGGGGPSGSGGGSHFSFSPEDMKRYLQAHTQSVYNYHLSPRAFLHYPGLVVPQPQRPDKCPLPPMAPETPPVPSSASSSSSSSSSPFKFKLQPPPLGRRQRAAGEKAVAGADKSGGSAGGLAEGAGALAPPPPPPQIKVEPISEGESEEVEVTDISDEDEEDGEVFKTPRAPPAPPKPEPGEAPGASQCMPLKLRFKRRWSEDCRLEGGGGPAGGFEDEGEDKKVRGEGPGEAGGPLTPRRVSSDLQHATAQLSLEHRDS
# Summary of the method: as §1
# [14] = target: T10, ETV3L (Homo sapiens, UniProt Q6ZN32 1-361)
# T10 sequence: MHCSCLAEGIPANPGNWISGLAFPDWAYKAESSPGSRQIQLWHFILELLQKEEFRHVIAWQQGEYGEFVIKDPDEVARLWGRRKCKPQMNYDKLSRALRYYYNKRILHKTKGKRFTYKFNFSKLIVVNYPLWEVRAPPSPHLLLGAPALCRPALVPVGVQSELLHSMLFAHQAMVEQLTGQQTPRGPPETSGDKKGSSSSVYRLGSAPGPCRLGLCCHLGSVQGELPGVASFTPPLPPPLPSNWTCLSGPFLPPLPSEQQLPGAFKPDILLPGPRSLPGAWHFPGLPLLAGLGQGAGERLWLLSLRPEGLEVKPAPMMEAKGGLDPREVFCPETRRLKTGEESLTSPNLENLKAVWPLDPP
# Summary of the method: as §1
# [15] = target: T11, ETS2 (Homo sapiens, UniProt P15036 1-469)
# T11 sequence: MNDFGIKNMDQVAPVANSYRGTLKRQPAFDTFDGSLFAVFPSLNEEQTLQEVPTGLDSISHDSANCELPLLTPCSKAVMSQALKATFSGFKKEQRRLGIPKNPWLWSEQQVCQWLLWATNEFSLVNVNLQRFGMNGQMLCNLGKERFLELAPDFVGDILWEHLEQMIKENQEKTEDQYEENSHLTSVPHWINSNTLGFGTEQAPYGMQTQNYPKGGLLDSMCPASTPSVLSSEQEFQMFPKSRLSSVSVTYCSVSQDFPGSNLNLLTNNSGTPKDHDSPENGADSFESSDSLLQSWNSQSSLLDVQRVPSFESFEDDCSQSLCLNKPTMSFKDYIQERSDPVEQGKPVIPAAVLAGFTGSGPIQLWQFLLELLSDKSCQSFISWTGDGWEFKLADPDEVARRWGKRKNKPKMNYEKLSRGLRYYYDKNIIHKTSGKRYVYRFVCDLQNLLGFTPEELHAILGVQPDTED
# Summary of the method: as §1
# [16] = target: T12, ETV3 (Homo sapiens, UniProt P41162-2 1-143)
# T12 sequence: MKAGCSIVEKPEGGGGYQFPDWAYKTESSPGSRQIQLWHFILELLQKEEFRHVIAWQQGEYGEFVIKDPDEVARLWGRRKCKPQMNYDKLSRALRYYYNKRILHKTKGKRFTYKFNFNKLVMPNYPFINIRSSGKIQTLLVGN
# Summary of the method: as §1
# [17] = target: ETV6 (Homo sapiens, UniProt P41212 1-452)
# Summary of the method: as §1
# SPIB, sequence (Q01892 whole entry): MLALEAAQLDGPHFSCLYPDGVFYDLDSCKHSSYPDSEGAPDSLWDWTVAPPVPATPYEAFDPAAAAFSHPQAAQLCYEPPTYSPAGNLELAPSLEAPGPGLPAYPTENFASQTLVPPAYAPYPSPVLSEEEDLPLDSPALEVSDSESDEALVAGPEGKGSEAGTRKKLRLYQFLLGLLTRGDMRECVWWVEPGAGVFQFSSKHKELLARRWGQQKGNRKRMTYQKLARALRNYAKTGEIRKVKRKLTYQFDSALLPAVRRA
# ETV1, sequence (P50549 whole entry): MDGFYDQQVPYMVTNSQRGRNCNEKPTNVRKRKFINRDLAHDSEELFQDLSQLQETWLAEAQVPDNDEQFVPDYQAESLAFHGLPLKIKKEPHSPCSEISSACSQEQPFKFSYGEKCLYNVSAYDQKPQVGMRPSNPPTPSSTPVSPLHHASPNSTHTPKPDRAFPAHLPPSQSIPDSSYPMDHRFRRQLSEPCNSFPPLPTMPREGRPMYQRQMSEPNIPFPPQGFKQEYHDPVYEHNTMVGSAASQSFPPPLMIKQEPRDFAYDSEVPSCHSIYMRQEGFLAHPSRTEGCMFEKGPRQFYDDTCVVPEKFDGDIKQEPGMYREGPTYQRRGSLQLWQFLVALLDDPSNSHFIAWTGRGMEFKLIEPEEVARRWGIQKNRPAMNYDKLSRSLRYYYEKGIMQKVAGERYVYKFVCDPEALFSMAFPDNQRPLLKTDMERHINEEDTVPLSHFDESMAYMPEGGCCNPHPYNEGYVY
# ELF4, sequence (Q99607 whole entry): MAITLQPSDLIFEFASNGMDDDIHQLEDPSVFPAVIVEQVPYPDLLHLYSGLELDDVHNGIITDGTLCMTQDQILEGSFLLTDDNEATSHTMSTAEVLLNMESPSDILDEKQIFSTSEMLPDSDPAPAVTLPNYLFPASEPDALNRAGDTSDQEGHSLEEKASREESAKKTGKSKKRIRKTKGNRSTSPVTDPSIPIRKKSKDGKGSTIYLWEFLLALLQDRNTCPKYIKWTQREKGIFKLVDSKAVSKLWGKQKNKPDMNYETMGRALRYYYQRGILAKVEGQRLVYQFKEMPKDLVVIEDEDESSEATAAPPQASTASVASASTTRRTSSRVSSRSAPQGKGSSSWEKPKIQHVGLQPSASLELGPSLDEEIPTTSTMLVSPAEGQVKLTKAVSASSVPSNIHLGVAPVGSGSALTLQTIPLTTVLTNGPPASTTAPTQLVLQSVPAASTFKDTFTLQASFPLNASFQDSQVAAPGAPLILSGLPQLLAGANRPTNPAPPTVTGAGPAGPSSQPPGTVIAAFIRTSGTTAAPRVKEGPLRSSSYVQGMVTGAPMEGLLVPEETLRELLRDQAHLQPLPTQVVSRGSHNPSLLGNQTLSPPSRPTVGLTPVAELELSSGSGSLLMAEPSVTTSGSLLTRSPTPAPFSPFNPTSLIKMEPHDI
# ELF1, sequence (P32519 whole entry): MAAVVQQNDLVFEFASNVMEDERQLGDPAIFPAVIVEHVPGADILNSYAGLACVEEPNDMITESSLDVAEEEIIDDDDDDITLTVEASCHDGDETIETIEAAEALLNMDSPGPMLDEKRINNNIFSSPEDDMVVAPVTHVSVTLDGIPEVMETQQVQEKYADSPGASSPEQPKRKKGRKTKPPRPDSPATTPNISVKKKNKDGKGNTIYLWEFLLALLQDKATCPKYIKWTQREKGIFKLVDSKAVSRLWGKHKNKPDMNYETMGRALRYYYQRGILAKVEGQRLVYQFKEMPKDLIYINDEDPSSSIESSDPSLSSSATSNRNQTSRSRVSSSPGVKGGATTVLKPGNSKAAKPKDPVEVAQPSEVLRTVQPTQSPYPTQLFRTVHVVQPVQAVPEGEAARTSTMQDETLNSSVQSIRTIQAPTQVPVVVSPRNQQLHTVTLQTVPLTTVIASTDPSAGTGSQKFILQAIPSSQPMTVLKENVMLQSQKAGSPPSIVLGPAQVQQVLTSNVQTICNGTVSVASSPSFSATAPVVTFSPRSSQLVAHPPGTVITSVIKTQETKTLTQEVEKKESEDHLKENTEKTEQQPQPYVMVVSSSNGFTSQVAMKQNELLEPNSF
# ETV6, sequence (P41212 whole entry): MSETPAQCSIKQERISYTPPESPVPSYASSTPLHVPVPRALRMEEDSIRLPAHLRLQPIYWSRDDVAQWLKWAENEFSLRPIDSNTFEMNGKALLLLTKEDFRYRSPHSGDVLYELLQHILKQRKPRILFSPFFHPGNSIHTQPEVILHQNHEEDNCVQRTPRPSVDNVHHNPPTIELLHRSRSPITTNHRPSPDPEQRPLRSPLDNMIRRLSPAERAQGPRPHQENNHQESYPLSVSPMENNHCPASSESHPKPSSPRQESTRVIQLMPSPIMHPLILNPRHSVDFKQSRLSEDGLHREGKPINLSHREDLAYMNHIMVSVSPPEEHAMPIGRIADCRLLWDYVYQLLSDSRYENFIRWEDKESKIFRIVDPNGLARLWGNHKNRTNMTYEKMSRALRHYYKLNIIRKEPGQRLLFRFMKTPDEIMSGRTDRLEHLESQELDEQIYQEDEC
sequence,measurement,setting,value
GATCCA,binding signal,[1],"1.01 fold enrichment (6-mer frequency, TF over GST control)"
same,binding signal,[2],"1.08 fold enrichment (6-mer frequency, TF over GST control)"
same,binding signal,[3],"1.16 fold enrichment (6-mer frequency, TF over GST control)"
same,binding signal,[4],"1.03 fold enrichment (6-mer frequency, TF over GST control)"
same,binding signal,[5],"1.04 fold enrichment (6-mer frequency, TF over GST control)"
same,binding signal,[6],"1.07 fold enrichment (6-mer frequency, TF over GST control)"
same,binding signal,[7],"1.08 fold enrichment (6-mer frequency, TF over GST control)"
same,binding signal,[8],"1.02 fold enrichment (6-mer frequency, TF over GST control)"
same,binding signal,[9],"1.05 fold enrichment (6-mer frequency, TF over GST control)"
same,binding signal,[10],"1.03 fold enrichment (6-mer frequency, TF over GST control)"
same,binding signal,[11],"1.15 fold enrichment (6-mer frequency, TF over GST control)"
same,binding signal,[12],"1.07 fold enrichment (6-mer frequency, TF over GST control)"
same,binding signal,[13],"1.03 fold enrichment (6-mer frequency, TF over GST control)"
same,binding signal,[14],"1.06 fold enrichment (6-mer frequency, TF over GST control)"
same,binding signal,[15],"1.09 fold enrichment (6-mer frequency, TF over GST control)"
same,binding signal,[16],"1.05 fold enrichment (6-mer frequency, TF over GST control)"
same,binding signal,[17],"1.05 fold enrichment (6-mer frequency, TF over GST control)"
